Screening results: PubChem, several laboratories
CYP2C19 inh: blocks human cytochrome P450 2C19. P33261. CYP2C19 Supersomes, luciferin-H EGE luminescence, 30 min. inhibition, % at 5 µM. 96,000 tested, 21% active;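 active = CYP2C19 inhibition above a set limit at 5 µM in the primary screen, cut at about 50% in these data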;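 note: plate controls were negative control wells for no effect and 2.5 mM tranylcypromine positive control for full effect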
Target sequence (P33261 whole entry, looked up): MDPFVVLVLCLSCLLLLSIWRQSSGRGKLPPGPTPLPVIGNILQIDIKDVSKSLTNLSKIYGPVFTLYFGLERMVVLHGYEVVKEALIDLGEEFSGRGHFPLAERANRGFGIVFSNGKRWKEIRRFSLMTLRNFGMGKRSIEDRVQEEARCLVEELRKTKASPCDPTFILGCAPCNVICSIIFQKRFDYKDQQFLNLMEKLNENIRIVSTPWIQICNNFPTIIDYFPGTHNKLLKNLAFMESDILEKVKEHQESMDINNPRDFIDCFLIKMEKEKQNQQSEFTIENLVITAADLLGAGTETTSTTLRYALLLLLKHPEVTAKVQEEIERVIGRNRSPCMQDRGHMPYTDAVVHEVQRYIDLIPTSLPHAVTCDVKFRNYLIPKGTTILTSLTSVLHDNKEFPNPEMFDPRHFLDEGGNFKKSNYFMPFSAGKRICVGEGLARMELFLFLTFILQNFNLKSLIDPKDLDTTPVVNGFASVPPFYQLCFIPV
CYP2C9 inhib: blocks human cytochrome P450 2C9; 96,000 tested, 20% active; inhibition, % at 5 µM; P11712; CYP2C9 Supersomes, luciferin-H conversion, luminescence;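 active = blocking of liver enzyme CYP2C9 beyond about 50% at 5 µM, limit read from the data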
CYP2C9 activ: increases human cytochrome P450 2C9 activity. recombinant CYP2C9, luciferin-H conversion, luminescence; hits give high values; factor 1 = untreated enzyme, 0 = blocked. activation factor at 5 µM. 96,000 tested, 1.4% active. AID 1024;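 active = activation factor of 2 or more for CYP2C9 at a 5 µM dose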;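 note: 0 = sulfaphenazole-blocked wells and 1 = vehicle-only wells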
CYP2C19 act: cytochrome P450 2C19 (human) activation; 96,000 tested, under 10 active; P33261; activation factor at 5 µM; recombinant CYP2C19, luciferin-H EGE luminescence; hits give high values; 0 = fully inhibited enzyme, 1 = untreated enzyme;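 active = activation factor of at least 2 at 5 µM in the primary screen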;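 note: 0 = wells with 2.5 mM tranylcypromine and 1 = vehicle-only wells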
PostGolgi yeast: growth inhibition of a yeast mutant, post-Golgi transport screen; inhibition, % at 10 µM; 98,000 tested, 0.9% active; post-Golgi transport phenotypic cell assay;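 note: yeast cells grown in 1536-well plates; yeast grown about 18 h at 30C before absorbance read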
PostGolgi ctrl: inhibits growth of the yeast control strain | efflux-deficient yeast background strain, growth absorbance A615, 16 h | inhibition, % at 10 µM | 98,000 tested, 5% active
Active calls of the source: *; · = no result given. An excerpt weighted towards active compounds, which were near 32% of everything screened. Cut-off read from the data, not from the text of the source, unless noted: active = inhibition above about 30%; inactive = the rest.

SMILES | CYP2C19 inh | CYP2C9 inhib | CYP2C9 activ | CYP2C19 act | PostGolgi yeast | PostGolgi ctrl
O=C(CSc1nnc2scc(-c3ccccc3)n12)N1CCCc2ccccc21 | 60.9* | 36.3 | 0.6 | 0.4 | 9.2 | 1.6
CC1(C)CC(=O)C=C(Nc2ccccc2F)C1 | 49.2 | 17.0 | 0.8 | 0.5 | 1.9 | -10.3
Cc1cc(/C=C(\C#N)C(=O)Nc2ccccc2)c(C)n1-c1ccc2c(c1)OCO2 | -1.4 | 22.6 | 0.8 | 1 | -5.7 | 55.4*
O=C(CSc1nc2ccccc2[nH]1)NCCCn1ccnc1 | 91.9* | 94.7* | 0.1 | 0.1 | 5.6 | 2.7
Cn1c(SCC(=O)NCc2ccc3c(c2)OCO3)nnc1C1COc2ccccc2O1 (stereo not given) | 27.5 | 33.9 | 0.7 | 0.7 | -2.8 | 4.8
COc1ccccc1NC(=O)c1sc2nc(Cc3ccccc3)cc(C(F)(F)F)c2c1N | 20.6 | 22.4 | 0.8 | 0.8 | -1.9 | -2.0
Cc1c(Cl)c(C(=O)NNC(=S)Nc2ccccc2)nn1C | 77.7* | 21.4 | 0.8 | 0.2 | 1.2 | 8.0
CCN(CC)S(=O)(=O)c1cccc(C(=O)N[C@H](C(=O)O)C(C)C)c1 | -15.8 | -5.7 | 1.1 | 1.2 | -12.1 | -3.2
CCOC(=O)c1ccc(NC(=O)CCc2nc(-c3cccc(C)c3)no2)cc1 | 0.0 | 52.0* | 0.5 | 1 | -2.9 | 5.7
Cc1ccccc1Cn1cc(S(=O)(=O)CC(=O)Nc2nccs2)c2ccccc21 | · | · | · | · | -1.2 | 26.0
O=C(CSC1=NCCS1)Nc1cccc2ccccc12 | 19.7 | 2.9 | 1 | 0.8 | -4.1 | -3.8
COc1ccc2c(=O)c3c(=O)n(Cc4ccco4)c(-c4ccc(C)cc4)nc3oc2c1 | 44.1 | 40.2 | 0.6 | 0.6 | 6.1 | 44.3*
N#CC1=C(SCC(=O)c2ccc(Cl)cc2)NC2=C(C(=O)CCC2)C1c1ccco1 (stereo not given) | 98.8* | 97.2* | 0 | 0 | 5.3 | 15.0
C=CCn1c(O)c(C=Nc2ccc(Cc3ccncc3)cc2)c(=O)[nH]c1=S | 88.1* | 83.1* | 0.2 | 0.1 | 4.3 | 8.0
Cc1c(NC(=O)CN2CC(C)OC(C)C2)c(=O)n(-c2ccccc2)n1C (stereo not given) | 0.0 | -5.7 | 1.1 | 1 | -9.0 | 13.3
O=C(CSc1nc(C2CC2)nc2ccccc12)NCc1ccc2c(c1)OCO2 | 46.8 | 88.2* | 0.1 | 0.5 | 4.1 | 0.5
Cc1ccc(NC(=O)NC2=N/C(=C(/C#N)C(=O)N3CCCC3)c3ccccc32)cc1 | 89.0* | 98.2* | 0 | 0.1 | · | ·
CC1(C(=O)NC2CCCCCCC2)CCC(=O)N1Cc1cccnc1 (stereo not given) | 13.8 | 16.2 | 0.8 | 0.9 | 2.5 | 5.1
COc1ccc(C2C(C(=O)Nc3ccccn3)=C(C)Nc3ncnn32)c(OC)c1 (stereo not given) | -2.2 | 38.4 | 0.6 | 1 | -0.8 | 6.8
O=C(COc1ccc(S(=O)(=O)NC2CCCCC2)cc1)Nc1ccc2c(c1)OCCO2 | 44.3 | 80.3* | 0.2 | 0.6 | 0.3 | 19.6
Cc1cc(NC(=O)C(C)C)ncc1NC(=O)CCc1ccccc1 | · | · | · | · | -1.1 | -4.0
c1ccc2sc(SCc3ccc(-c4nnco4)cc3)nc2c1 | 79.1* | 15.3 | 0.8 | 0.2 | -9.3 | 12.3
O=C(NCC1CCCO1)c1ccc2c(c1)N(Cc1ccccc1)C(=O)CS2=O (stereo not given) | 18.2 | 27.8 | 0.7 | 0.8 | -5.8 | -7.3
CN(C)C1NC(=O)c2cc(-c3ccccc3)sc2N1 (stereo not given) | 46.4 | 28.0 | 0.7 | 0.5 | 4.2 | 6.3
Cc1cccc(OCC(=O)NC(=S)Nc2ccc(S(=O)(=O)NC3CCCCC3)cc2)c1 | 29.1 | 93.2* | 0.1 | 0.7 | -1.8 | 14.5
SMILES | CYP2C19 inh | CYP2C9 inhib | CYP2C9 activ | CYP2C19 act | PostGolgi yeast | PostGolgi ctrl
Cc1nc(SCC(=O)NCc2ccco2)[nH]c(=O)c1C | -17.0 | -7.5 | 1.1 | 1.2 | 2.5 | 20.8
Cc1ccc(CNC(=O)c2ccc(NS(=O)(=O)c3c(C)noc3C)cc2)cc1 | 3.6 | 69.8* | 0.3 | 1 | 1.6 | 2.6
COc1ccc(OC)c(S(N)(=O)=O)c1 | 12.8 | 1.5 | 1 | 0.9 | -9.0 | -4.6
Cc1ccccc1-c1nnc(-c2ccccc2)o1 | 43.9 | 37.9 | 0.6 | 0.6 | 8.9 | 0.3
COC(=O)c1ccc(CSc2ccc3nnc(-c4cccnc4)n3n2)o1 | 36.4 | 36.5 | 0.6 | 0.6 | · | ·
CCn1nccc1C(=O)Nc1cc(Cl)ccc1Cl | 2.6 | -10.4 | 1.1 | 1 | 6.0 | -1.2
Cc1ccsc1C(C(=O)NC1CCCCC1)N(C(=O)c1csnn1)C1CC1 (stereo not given) | 63.9* | 11.9 | 0.9 | 0.4 | -2.0 | -3.2
O=C1Nc2ccccc2C12Nc1ccccc1-c1nc3ccccc3n12 (stereo not given) | · | · | · | · | -3.6 | -3.6
